Unmarked numbers belong to inactive results. Activity calls are given as the source filed them. Rule as the data show it, unless noted: active = inhibition above about 44%; inactive = the rest.

A short description of assay [1]: StAR promoter reporter inhibitors, counter-screen for LRH-1 inverse agonist project, cell-based, luminescence, high throughput (AID 651611; in the data active = inhibition above about 28%). To be noted: StAR promoter luciferase reporter counterscreen, at 3.6 µM, stronger effect = higher value.
Assay [2] concerns the target Nuclear receptor subfamily 5 group A member 2 (Homo sapiens) (UniProt O00482). In words: NR5A2 activity suppression in reporter cells – cell-based, luminescence, confirmation (AID 651613; in the data active = inhibition above about 42%;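 also: HEK293T cells co-transfected with LRH-1 and StAR promoter luciferase reporter; 0% = vehicle wells and 100% = parental cells lacking receptor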). The conditions noted are these: cell-based LRH-1 luciferase reporter, inverse agonism; at 3.6 µM; stronger effect = higher value.
The target in assay [3] is Steroidogenic factor 1 (Homo sapiens) (UniProt Q13285). In words: inverse agonism at SF1 nuclear receptor – cell-based, luminescence, high throughput, counter-screen for LRH-1 inverse agonist project (AID 651614).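 Also: cells cotransfected with StAR promoter reporter and SF1 expression vector; 0% = vehicle on cells with receptor and 100% = vehicle on cells lacking receptor.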 To be noted: cell-based SF1 luciferase reporter, at 3.6 µM, stronger effect = higher value.
Steroidogenic factor 1 (Homo sapiens), sequence (Q13285 whole entry, looked up, the tested form may be a part): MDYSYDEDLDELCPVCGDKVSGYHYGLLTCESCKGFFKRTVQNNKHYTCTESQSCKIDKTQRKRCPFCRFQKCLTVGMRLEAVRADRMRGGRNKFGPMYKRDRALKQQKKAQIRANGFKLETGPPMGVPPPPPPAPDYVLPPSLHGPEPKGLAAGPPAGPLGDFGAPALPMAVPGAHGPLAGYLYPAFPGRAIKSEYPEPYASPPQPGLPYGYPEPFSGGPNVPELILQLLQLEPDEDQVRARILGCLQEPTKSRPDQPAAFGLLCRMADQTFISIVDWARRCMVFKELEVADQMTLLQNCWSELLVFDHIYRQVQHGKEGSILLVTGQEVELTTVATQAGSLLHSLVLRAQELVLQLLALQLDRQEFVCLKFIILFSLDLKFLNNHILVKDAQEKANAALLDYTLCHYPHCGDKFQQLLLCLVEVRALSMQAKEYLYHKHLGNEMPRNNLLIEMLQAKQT
The nature of assay [4]: compounds suppressing VP16-driven luciferase signal – cell-based, luminescence, high throughput, counter-screen for LRH-1 inverse agonist project (AID 651615; in the data active = inhibition above about 33%). The conditions noted are these: Gal4-VP16 luciferase reporter cells, at 3.6 µM, stronger effect = higher value.

Nuclear receptor subfamily 5 group A member 2 (Homo sapiens), sequence (O00482 whole entry, looked up): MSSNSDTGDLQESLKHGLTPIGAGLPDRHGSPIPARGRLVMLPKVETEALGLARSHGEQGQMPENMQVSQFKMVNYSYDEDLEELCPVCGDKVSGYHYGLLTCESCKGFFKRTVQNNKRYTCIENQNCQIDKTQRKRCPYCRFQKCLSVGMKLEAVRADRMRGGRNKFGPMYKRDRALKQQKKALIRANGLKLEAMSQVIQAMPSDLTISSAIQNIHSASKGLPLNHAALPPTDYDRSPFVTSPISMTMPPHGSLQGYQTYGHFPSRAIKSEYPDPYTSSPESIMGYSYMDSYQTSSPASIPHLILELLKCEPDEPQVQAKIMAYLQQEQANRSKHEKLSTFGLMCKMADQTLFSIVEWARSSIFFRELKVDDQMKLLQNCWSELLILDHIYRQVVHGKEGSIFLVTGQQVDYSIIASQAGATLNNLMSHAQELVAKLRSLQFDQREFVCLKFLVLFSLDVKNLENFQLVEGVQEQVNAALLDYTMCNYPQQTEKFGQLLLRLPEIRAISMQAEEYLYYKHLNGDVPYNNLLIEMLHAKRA

On to `COc1ccc(-c2ccc(C(=O)NCc3ccncc3)c3occc23)c(C)c1`, for which the inhibition is 29.2% (active) in assay [1], 69.7% (active) in assay [2], 70.1% (active) in assay [3] and 46.4% (active) in assay [4].
On the same counts, the results for `Cc1ccc(NC(=O)COC(=O)C(NS(=O)(=O)c2ccc(Cl)cc2)C(C)O)cc1C` (stereo unspecified) are 2.25%, 61.8% (active), 43.2% (active) and -7.53%.
Regarding `COc1ccc(C(=O)Nc2ccc(S(=O)(=O)N3CCc4ccccc43)cc2)cc1`, the inhibition in assay [1] was 29.2% (active); in assay [2], 40.6%; in assay [3], 44.5% (active); in assay [4], 44.7% (active).
For `O=C(Nc1nccs1)c1ccc(S(=O)(=O)NCC2CCCCC2)cc1` the same measures were 6.64%, 41.7% (active), 42.4% and 33.3% (active).
On the same counts, the results for `CC(=O)Nc1ccc(NC(=O)CSc2nnnn2C2CCCCC2)cc1` are 17%, 57.9% (active), 44.5% (active) and -1.05%.
Regarding `O=C(Nc1ccc(S(=O)(=O)N2CCCC2)cc1)c1ccc([N+](=O)[O-])o1`, the inhibition was 26.2% in assay [1], 58.8% (active) in assay [2], 62.7% (active) in assay [3] and 15.1% in assay [4].
`CN(C)c1ccc(C=c2c3ccccc3n3c2c2ccccc2[n+]3C)cc1`: the inhibition in assay [1] was 54.9% (active); in assay [2], 107% (active); in assay [3] it was 90.7% (active); in assay [4], 91.7% (active).
For the molecule `CC1CCC2(CC1)NC(=O)N(CC(=O)Nc1ccc3c(c1)OCCCO3)C2=O` (stereo unspecified), the inhibition was 10.5% in assay [1], 46.8% (active) in assay [2], 44.8% (active) in assay [3] and -7.87% in assay [4].
In the case of `COc1ccc(-c2nnc(NC(=O)c3ccc([N+](=O)[O-])o3)o2)c(OC)c1`, the inhibition in assay [1] was 15.5%; in assay [2] it was 63.4% (active); in assay [3], 57% (active); in assay [4], 10.2%.
On the same counts, the results for `COc1cc2c(cc1OC)C(C1C(=O)CC(C)CC1=O)N(C(=O)CCl)CC2` (stereo unspecified) are 19.1%, 54.1% (active), 58.5% (active) and -19.1%.
For the molecule `CCC(=O)N1CCN(c2ccc(Cl)cc2NC(=O)c2ccc([N+](=O)[O-])o2)CC1`, the inhibition is 22.8% in assay [1], 64.7% (active) in assay [2], 61.9% (active) in assay [3] and 4.86% in assay [4].
On to `COc1ccc(S(=O)(=O)Nc2ccc(CC#N)cc2)cc1`, for which the inhibition in assay [1] was -4.36%; in assay [2] it was 31.7%; in assay [3], 29.7%; in assay [4], -0.34%.
For `O=C(COc1ccc2c3c(c(=O)oc2c1)CCC3)NCc1ccncc1` the same measures were 0.83%, 50% (active), 41.4% and -2.51%.
Consider `COc1ccc(-n2c(N)c(C(=O)NCc3cccnc3)sc2=S)cc1`, for which the inhibition in assay [1] was 4.01%; in assay [2] it was 48.7% (active); in assay [3], 50.4% (active); in assay [4], -1.03%.
For `O=C(c1ccccc1)c1ccc2nc(N3CCN(C(=O)c4ccco4)CC3)c3nncn3c2c1`, the inhibition was 3.94% in assay [1], 43% (active) in assay [2], 44.3% (active) in assay [3] and -14.2% in assay [4].
For `CCCN(CC(=O)Nc1ccc(C(N)=O)cc1)CC(=O)Nc1ccccc1C` the same measures were 15.3%, 55.4% (active), 53.9% (active) and 6.63%.
On to `O=[N+]([O-])c1ccc(N2CCCC2)cc1N1CCCC1`, for which the inhibition was 9.77% in assay [1], 56.8% (active) in assay [2], 60.4% (active) in assay [3] and 8.32% in assay [4].
For `Cc1cc(C)c2c(C)c(C(=O)NCc3ccncc3)oc2c1` the same measures were 9.09%, 46.3% (active), 38.3% and 7.5%.
For `CCC(C)Nc1nc(-c2cccc(OC)c2O)nc2ccccc12` (stereo unspecified) the same measures were 30.8% (active), 52.4% (active), 46.3% (active) and -7%.
On to `COc1cc2cc(C(=O)NC(C)c3cccc4ccccc34)c(N)nc2cc1OC` (stereo unspecified), for which the inhibition in assay [1] was 34.5% (active); in assay [2], 43.9% (active); in assay [3], 59.1% (active); in assay [4] it was 23.9%.
On the same counts, the results for `CC(=O)Nc1ccc(NC(=O)CSc2nc3nc(-c4cccs4)cc(C(F)(F)F)c3c(=O)[nH]2)cc1` are 8.21%, 54.2% (active), 49.2% (active) and -4.54%.
On the same counts, the results for `C=CCNC(=S)N/N=C/c1ccc(N(CC)Cc2ccccc2)cc1` are 11.4%, 38.4%, 24.4% and 6.68%.
On the same counts, the results for `CCCN(CC(=O)Nc1ccccc1C)CC(=O)Nc1ccc(Br)cc1F` are 8.48%, 58.6% (active), 51.6% (active) and 1.69%.
On to `Cc1cc(OCC(=O)NC2CC2)c2c(C)cc(=O)oc2c1`, for which the inhibition in assay [1] was 18.9%; in assay [2], 65.5% (active); in assay [3], 58.2% (active); in assay [4], -8.04%.

(Values after PubChem BioAssay.)
